Values joined by “and” are separate entries in the source; they are usually repeats but may differ in a detail not shown here. Equal values may be shown once. Compounds without any hit were thinned out: in the full panel of roughly 83,000, 20% have a hit.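 Negative percent growth values reflect cell death: -40 means 40% of the cells present at the start died, and -100 means all died.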 Active and inactive are the calls of the source. The calls were made as follows: active = growth percent below 10; inactive = the rest.

This experiment relates to HL-60(TB) leukemia. Briefly: NCI-60 one-dose screen, 48 h (100 = growth as untreated, 0 = no growth, -100 = all killed). The settings on record: 10 µM unless noted.
As to `Cc1ccc(S(=O)(=O)C2=C3C(=C(c4ccccc4)c4ccccc43)CN(S(=O)(=O)c3ccc(C)cc3)C2)cc1`, the growth is 65.7% (inactive).
On to `Cc1ccc(/C=C/c2c(C(=O)/C=C/c3ccc(C(F)(F)F)cc3)c(C)nc3ccccc23)cc1`, for which the growth was -41.3% (active).
With `Cc1cccc2nnc(-c3ccccc3)n12` the figure was 99% (inactive); with `NS(=O)(=O)c1ccc(-n2nc(-c3ccc(Br)cc3)ccc2=O)cc1`, 88.5% [100 µM] (inactive).
On to `O=C1c2ccccc2-c2c1nc1ccccc1[n+]2[O-]`, for which the growth was 101% (inactive).
With `NC1CCC(C(=O)O)CC1` (stereo not drawn) the figure was 113% (inactive) and 110% (inactive).
In the case of `ClC/C=C/CSc1ncnc2nc[nH]c12`, the growth was 97.9% (inactive) and 95.6% (inactive).
Consider `Nc1c(C(=O)Nc2ccncc2)sc2nc3c(cc12)C(O)CCC3` (stereo not drawn), for which the growth was 95.4% (inactive).
As for `CO/N=C/C=C\C(=O)N/C=C/C[C@H]1/C=C/[C@H](O)/C=C\C=C\c2cccc(O)c2C(=O)O1`, the growth is 23.3% (inactive) and -28.4% (active).
In the case of `Cc1ccc(NC(=S)NNC(=S)NNc2ccccc2)cc1C`, the growth was 20.4% (inactive).
As for `C/C(=N\NC(=O)c1sc(=S)n(C)c1N)c1cc2ccccc2o1`, the growth was 26.6% (inactive).
Consider `Nc1c(C(=O)Nc2ccccc2Cl)sc2nc3c(cc12)C(O)CCC3` (stereo not drawn), for which the growth was 0.926% (active).
As for `CCN1CCN(c2cc(C)nc(N(CCCNc3ccnc4cc(Cl)ccc34)Cc3cccs3)n2)CC1`, the growth is -50.3% (active).
As for `Cn1cc(-c2csc(-c3cn(CCNC(=O)OC(C)(C)C)c4ccccc34)n2)c2cccnc21`, the growth was 45.9% (inactive).
As to `Oc1ccccc1/C=N\NC(=S)N/N=C/c1ccccc1O`, the growth is -7.82% (active) and 18.6% (inactive).
Consider `Nc1ccccc1NC(=O)CCCCC(=O)Nc1ccc2c(c1)/C(=C/c1ccc[nH]1)C(=O)N2`, for which the growth was 89.6% (inactive).
With `COc1cc2c(O)n(CCCn3ccnc3)c3c4cnc5cccc(c(=O)c3c2cc1OC)c54` the figure was 6.68% (active); with `O=C(/C=C/c1cccc(Cl)c1)OCc1ccc2cc1OCC#C/C=C\C#CCO2`, 81.8% (inactive).
`COc1cccc(-c2nn(-c3ccccc3)cc2-c2ccnc(NCCCNC(=O)c3ccc(F)cc3)c2)c1`: the growth was 19.3% (inactive).
Consider `Cc1ccc(S(=O)(=O)n2ccnc2)cc1`, for which the growth is 124% (inactive).
With `Nc1nc(Cl)c2ncn(Cc3cc4c(cc3I)OCO4)c2n1` the figure was 52.3% (inactive); with `CN1CCC(CN2c3ccccc3Sc3ccccc32)C1` (stereo not drawn), 63.9% (inactive); with `COc1ccc(Oc2ccccc2NC(=O)CNC(=O)c2cccc3ccccc23)cc1`, -22.8% [5 µM] (active).
For the molecule `CN(C)c1ccc(C(=C2C=CC(=[N+](C)C)C=C2)c2ccccc2Cl)cc1`, the growth was -48.7% (active) and 9.12% (active).
Consider `C=C1CC[C@@H]2[C@](C)(COC(C)=O)[C@H](OC(C)=O)CC[C@@]2(C)[C@@H]1CC(Sc1ccccc1)C1=CCOC1=O` (stereo partly drawn), for which the growth is -46.5% (active).
In the case of `c1ccc2c(c1)cnc1ccccc12`, the growth is 94.9% (inactive).
In the case of `Cn1nccc1Nc1nccc(-c2ccn([C@H](CO)c3ccc(Cl)c(F)c3)c(=O)c2)n1`, the growth is 57.1% (inactive).
As to `COc1ccc(-c2nc(/C=N/Nc3cc(C)nc4ccc(Cl)cc34)c(C)o2)cc1`, the growth was -41% (active).
As for `COc1cc2oc(-c3ccc(O)cc3)cc(=O)c2c(O)c1I`, the growth was 99% (inactive).
For `N#Cc1c(-c2cccs2)cc(-c2cccnc2)[nH]c1=O`, the growth is 97.6% (inactive).
In the case of `O=C(/C=C/c1cc2ccccc2[nH]c1=O)/C=C/c1cc2ccccc2[nH]c1=O`, the growth is 24.7% (inactive).
In the case of `CC(=O)N[C@H](C(=O)N[C@@H](CCCNC(=N)N)C(=O)N[C@@H](CCCCN)C(=O)N[C@@H](CCCNC(=N)N)C(=O)N[C@]1(C)CCC/C=C\CCC[C@@](C)(C(=O)N[C@@H](CC(C)C)C(=O)N[C@@H](CC(C)C)C(=O)N[C@@H](CCC(N)=O)C(=O)N[C@@H](CCC(=O)O)C(=O)N[C@@H](CCCNC(=N)N)C(=O)N[C@@H](CCC(=O)O)C(=O)N[C@@H](CC(C)C)C(=O)N[C@H](C(=O)N[C@@H](CCC(=O)O)C(N)=O)C(C)C)NC(=O)[C@H](CCCNC(=N)N)NC(=O)[C@H](CC(C)C)NC1=O)C(C)C`, the growth was 104% (inactive).
The value for `CCCCNC(=O)Oc1ccc(/C(=C(/CC)Cc2ccccc2)c2ccc(OCCN3CCCCCC3)cc2)cc1` was -12.8% (active).

These data come from PubChem BioAssay (NCI).
